Several values for one entry are separate records, joined by “and”; a condition that tells them apart may be missing. Equal values may be shown once. Results filed as inconclusive are left out. Where a call stands in place of a potency, no number is given. Activity calls are given as the source filed them. Calls follow the shape of the dose curve; as a rule, active = well fitted inhibition curve with a large enough effect in the signal ratio in the repeat runs (not every such curve was filed as active); inconclusive = weak or mixed curves, or effect the other way; inactive = no such curve, though single readings can be large or run the other way; the % refers to the signal ratio.
Potency is read from the fitted curve at half-maximal effect.

The target in this assay is Estrogen receptor beta (Homo sapiens) (UniProt Q92731). Nature of the assay: qHTS assay to identify small molecule antagonists of the estrogen receptor beta (ER-beta) signaling pathway (AID 1259378). The following applies: ER-beta-UAS-bla HEK293T, beta-lactamase FRET ratio, 16 h; series mostly up to 92.4 µM. The text has this: National Center for Advancing Translational Sciences [NCATS]
Chain of Estrogen receptor beta (Homo sapiens) (Q92731 whole entry, looked up): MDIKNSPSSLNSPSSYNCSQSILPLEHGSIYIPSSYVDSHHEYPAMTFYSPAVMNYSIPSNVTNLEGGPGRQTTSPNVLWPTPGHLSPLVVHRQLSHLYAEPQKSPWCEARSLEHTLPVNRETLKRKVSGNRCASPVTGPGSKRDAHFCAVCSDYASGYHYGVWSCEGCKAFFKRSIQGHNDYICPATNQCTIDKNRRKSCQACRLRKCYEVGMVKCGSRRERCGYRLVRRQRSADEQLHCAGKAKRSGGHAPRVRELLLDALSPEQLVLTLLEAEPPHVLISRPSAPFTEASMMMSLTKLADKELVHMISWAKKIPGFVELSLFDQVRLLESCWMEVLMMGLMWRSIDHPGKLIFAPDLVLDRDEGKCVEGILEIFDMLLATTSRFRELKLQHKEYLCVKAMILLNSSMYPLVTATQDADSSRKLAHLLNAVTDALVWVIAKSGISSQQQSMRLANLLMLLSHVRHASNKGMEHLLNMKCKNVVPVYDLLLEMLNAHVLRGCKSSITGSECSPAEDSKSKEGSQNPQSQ
NIH Chemical Genomics Center [NCGC]
U.S. Environmental Protection Agency [EPA]
National Institutes of Environmental Health Sciences [NIEHS]
National Toxicology Program [NTP]
U.S. Food and Drug Administration [FDA]
Estrogen receptor (ER), a nuclear hormone receptor, plays an important role in development, metabolic homeostasis and reproduction. Two subtypes of ER, ER-alpha and ER-beta, have similar expression patterns with some uniqueness in both types. Endocrine disrupting chemicals (EDCs) and their interactions with steroid hormone receptors like ER causes disruption of normal endocrine function. To identify the compounds that inhibit ER signaling, an ER-beta-UAS-bla GripTite cell line (Life Technologies, Madison, WI, USA) containing a beta-lactamase reporter gene under the control of an UAS response element was used to screen Tox21 10K compound library.
Tox21 Assay Protocol Summary:
ER-beta-UAS-bla HEK293T cells were dispensed at 2,000 cells/4 uL of assay medium containing 2% charcoal stripped FBS per well into black wall/clear-bottom 1536-well plates using a Multidrop Combi (ThermoFisher Scientific, Waltham, MA) dispenser. After the assay plates were incubated at a 37C and 5% CO2 for 6 hr, 23 nL of compounds dissolved in DMSO, positive controls or DMSO only was transferred to the assay plate by a Pintool station (Kalypsys, San Diego, CA), followed by addition of 1 uL (1nM as final concentration) of 17-beta-estradiol (E2) in assay medium using a BioRAPTR FRD (Flying Reagent Dispenser, Aurora Discovery, San Diego, CA). The plates were incubated at 37C and 5% CO2 for 16 hr. Then 1 uL of LiveBLAzerTM B/G FRET substrate was added using a Flying Reagent Dispenser, the plates were incubated at room temperature for 2 hours, and fluorescence intensity was measured by an Envision plate reader (PerkinElmer, Shelton, CT).
In general terms: Quantitative high-throughput screening tests each substance at several concentrations.
With `C[C@]12Cc3nonc3C[C@@H]1CC[C@@H]1[C@@H]2CC[C@@]2(C)[C@H]1CC[C@]2(C)O`, the Potency was 18.8 µM (active). The value for `N#CNC#N` was “inactive”; that for `O=C1NCN(c2ccccc2)C12CCN(CC1COc3ccccc3O1)CC2` (stereo not given) was “inactive”; that for `Cc1cc(C(F)(C(F)(F)F)C(F)(F)F)ccc1NC(=O)c1cccc(I)c1C(=O)NC(C)(C)CS(C)(=O)=O` was “inactive”. Take `BrCC(Br)c1ccccc1` (stereo not given): the Potency entry is “inactive”. In the case of `CC(Cc1ccc(C(C)(C)C)cc1)CN1C[C@@H](C)O[C@@H](C)C1` (stereo not given in full), the Potency result was “inactive”. As for `CC(C)OS(C)(=O)=O`, the Potency entry is “inactive”.

`Nc1ccc(Cl)cc1C(=O)c1ccccc1`: the Potency was 30.6 µM (active).

For the molecule `ClC1=C(Cl)[C@]2(Cl)[C@@H]3[C@@H](Cl)[C@@H](Cl)C[C@@H]3[C@@]1(Cl)C2(Cl)Cl`, the Potency result is “inactive”. With `Oc1cc(Cl)c(Cl)c(Cl)c1`, the Potency is 14.6 µM (active). Consider `N#CCCSCCC#N`, for which the Potency entry is “inactive”. The value for `CCc1nn(C)c(C(=O)NCc2ccc(C(C)(C)C)cc2)c1Cl` was 24.3 µM (active); that for `c1ccc(Nc2ccc3ccccc3c2)cc1` was 54.2 µM (active) and 48.6 µM (active); that for `O=[N+]([O-])c1cc(Cl)ccc1Cl` was “inactive”. The value for `CN(CCCC(O)c1cccnc1)N=O` (stereo not given) was “inactive”; that for `c1ccc2c(c1)[nH]c1cnccc12` was “inactive”; that for `C[As+](C)(C)CC(=O)[O-]` was “inactive”.

Turning to `Cc1cccc(OP(=O)(Oc2cccc(C)c2)Oc2cccc(C)c2)c1`, the Potency entry is “inactive”.

For `CCOP(=S)(OCC)SCS(=O)(=O)CC`, the Potency result was “inactive”. The value for `CC(C)[C@H](C(=O)O[C@H](C#N)c1cccc(Oc2ccccc2)c1)c1ccc(Cl)cc1` was “inactive”; that for `O=[N+]([O-])c1ccc(Oc2ccc(C(F)(F)F)cc2[N+](=O)[O-])cc1` was “inactive”.

Turning to `Cc1cc(Cl)ccc1O[C@H](C)C(=O)O`, the Potency result is “inactive”.

With `NC(=O)c1ccc(N)nc1`, the Potency entry was “inactive”.

With `COc1ccc(OC)c(CC(C)N)c1` (stereo not given), the Potency result is “inactive”. Next, `Cc1ccc(OP(=O)(Oc2ccccc2)Oc2ccccc2)cc1`: 24.7 µM (active); `Nc1ccccc1C(=O)OC/C=C/c1ccccc1`: 48.7 µM (active). With `Cc1cc(N=Nc2ccccc2C)ccc1N`, the Potency is 19.3 µM (active). Regarding `CC(C)CCCCCOC(=O)c1ccccc1C(=O)OCCCCCC(C)C`, the Potency entry is “inactive”. Next, `Oc1ccc(C(=C(Cl)Cl)c2ccc(O)cc2)cc1`: 3.43 µM (active); `Clc1ccc(COC(Cn2ccnc2)c2ccc(Cl)cc2Cl)cc1` (stereo not given): 13.3 µM (active). Consider `CN(C)CCc1c[nH]c2cccc(O)c12`, for which the Potency entry is “inactive”. In the case of `Clc1ccc(C(Cl)(Cl)Cl)c(Cl)c1`, the Potency entry is “inactive”. For `CCOP(=S)(OCC)OC(Cl)C(Cl)(Cl)Cl` (stereo not given), the Potency result is “inactive”.

In the case of `CC(C)(C)OO`, the Potency entry is “inactive”. As for `CCN`, the Potency entry was “inactive”. Next, `Clc1ccc(-c2ccccc2)cc1`: “inactive”; `CC1(C)[C@H](C(=O)O[C@H](C#N)c2cccc(Oc3ccccc3)c2)[C@@H]1/C=C(\Cl)C(F)(F)F`: “inactive”; `CC(C)CC(C)Nc1ccc(Nc2ccccc2)cc1` (stereo not given): 30.1 µM (active). On to `c1ccc2c(c1)OCC(C1=NCCN1)O2` (stereo not given), for which the Potency is 11.9 µM (active). `BrCBr`: the Potency entry is “inactive”.

The record behind these values is PubChem BioAssay (Tox21).
